In PubChem BioAssay (NCI):
Compounds without any hit were thinned out: in the full panel of roughly 83,000, 20% have a hit.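 A percent growth of 40 corresponds to 60% growth inhibition; 0 means no net growth; -100 means all cells died. Active threshold: below 10.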 Unmarked numbers belong to inactive results. Calls of active or inactive are those of the source.

system: U251 CNS; experiment: NCI-60 one-dose screen, 48 h (100 = growth as untreated, 0 = no growth, -100 = all killed); conditions: 10 µM unless noted

Row | Structure (SMILES) | growth
1 | COc1ccccc1-c1ccc2c(N)c(C(=O)c3ccc4c(c3)OCO4)sc2n1 | 63.7%
2 | CC(=O)C1=C(O)C=C2Oc3c(C(=O)/C=C/c4cc(C(F)(F)F)cc(C(F)(F)F)c4)c(O)c(C)c(O)c3[C@]2(C)C1=O | -48.1% (active)
3 | CC/C=C\C[C@H](O)C/C=C1/C(=O)C=C[C@@H]1C/C=C\CCCC(=O)NC(C)C | 2.26% (active)
4 | COc1ccc(C(=O)c2sc3nc4c(cc3c2N)CCCC4)cc1OC | 39.9%
5 | CS(CCCCN=C=S)=NC(=O)c1c(F)c(F)c(F)c(F)c1F (configuration not stated) | 80.3%
6 | COc1ccc(-c2c(C)noc2-c2ccc(O)cc2O)cc1 | 93.8%
7 | COc1ccc(C(=O)c2sc3nc(-c4ccccc4OC)ccc3c2N)cc1OC | 63.2%
8 | NC1=CC(=O)C(=O)c2ccccc21 | 88%
9 | COc1ccc(C(=O)c2sc3nc4c(c(C(F)(F)F)c3c2N)CN(C(C)=O)CC4)cc1OC | 78.3%
10 | COc1cc(C2C(C(=O)c3cccs3)=C(O)C(=O)N2CCN2CCOCC2)cc(OC)c1OC (configuration not stated) | 94.7%
11 | COC(=O)C12C3C(=O)N(c4ccc(OC)cc4)C(=O)C3C(c3cn(-c4ccccc4)nc3C)N1[C@H](c1cn(-c3ccccc3)nc1C)[C@@H]1C(=O)N(c3ccc(OC)cc3)C(=O)[C@@H]12 (some centres not stated) | 93.9%
12 | COc1cc(C2CC(=O)Nc3c2cnn3Cc2ccco2)cc2c1OCCO2 (configuration not stated) | 84.6%
13 | COc1ccc(C2CC(=O)Nc3c2c(C)nn3-c2nc3ccccc3[nH]2)cc1 (configuration not stated) | 103%
14 | CCn1cc2c(cc1=O)-c1nc3ccccc3c3ccnc(c13)C2=O | 44.6%
15 | NCc1cn2cc(Cl)sc2n1 | 93.2%
16 | CCOc1ccc(Nc2nc(-c3c(C)nc4ncccn34)cs2)cc1 | 4.82% (active)

Row | Structure (SMILES) | growth
17 | N#CC1=C(N)Oc2c(ccc3ccccc23)C1c1cccs1 (configuration not stated) | 13.3%
18 | C=C1CCC2C3(C)COC(c4ccc(OC)cc4Br)OC3CCC2(C)C1/C=C/C1=CCOC1=O (configuration not stated) | 74.7%
19 | CS(=O)(=O)c1c(Nc2ccccc2)n[nH]c1N | 105%
20 | CCN(CC)C12CCCCC1(C)C(C#N)(C#N)C(C#N)=C(N)O2 (configuration not stated) | 103%
21 | O=C1c2c[n+](Cc3ccccc3)ccc2-c2nc3ccccc3c3ccnc1c23 | -77% (active)
22 | Cc1nn(-c2nc3ccccc3[nH]2)c2c1C(c1ccc3c(c1)OCO3)CC(=O)N2 (configuration not stated) | 30.5%
23 | O=C(Nc1cccc2[nH]c(C(F)(F)F)nc12)c1ccc(Br)cc1F | 18.9%
24 | COc1cc(-c2cnc3nonc3n2)c(OC)c2c1OCO2 | 93.5%
25 | COc1cnc2c(c1)C(=O)c1c-2n(CCCBr)c(=O)c2cc([N+](=O)[O-])ccc12 | -22.4% (active)
26 | Clc1cccc(Nc2nc(Nc3cnc4ccccc4c3)c3[nH]cnc3n2)c1 | 76.4%
27 | COc1cc(C2CC(=O)c3c(C)nn(-c4nc5ccccc5[nH]4)c3C2)cc(OC)c1OC (configuration not stated) | 30%
28 | CC(C)Oc1nc2c(c(=O)n(C)c(=O)n2C)n1C | 99.7%
29 | Cc1ccn2c(-c3csc(Nc4cccc(O)c4)n3)c(C)nc2c1 | 28.6%
30 | COc1ccc(-c2cnoc2-c2cc(OC)c3c(c2)OCCO3)cc1 | -17% (active)
31 | C[C@]12C[C@@H](c3ccoc3)OC(=O)[C@@H]1CC[C@]1(C)[C@@H]2CC[C@@H](O)[C@]1(C)O | 66.5%

system: PC-3 prostate; experiment: as above; conditions: 10 µM unless noted

Row | Structure (SMILES) | growth
32 | COc1ccc(C(=O)c2sc3nc4c(cc3c2N)CCCC4)cc1OC | 50.8%
33 | COc1ccc(-c2c(C)noc2-c2ccc(O)cc2O)cc1 | 71.8%
34 | COc1ccc(C(=O)c2sc3nc(-c4ccccc4OC)ccc3c2N)cc1OC | 30.9%
35 | COc1cc(C(=O)/C=C/c2c(C)n([O-])c3ccc(C)cc3[n+]2=O)cc(OC)c1OC | 64.8%
36 | COc1cc(C2C(C(=O)c3cccs3)=C(O)C(=O)N2CCN2CCOCC2)cc(OC)c1OC (configuration not stated) | 95.4%
37 | COC(=O)C12C3C(=O)N(c4ccc(OC)cc4)C(=O)C3C(c3cn(-c4ccccc4)nc3C)N1[C@H](c1cn(-c3ccccc3)nc1C)[C@@H]1C(=O)N(c3ccc(OC)cc3)C(=O)[C@@H]12 (some centres not stated) | 87%
38 | COc1ccc(C2CC(=O)Nc3c2c(C)nn3-c2nc3ccccc3[nH]2)cc1 (configuration not stated) | 38.7%
39 | N#CC1=C(N)Oc2c(ccc3ccccc23)C1c1cccs1 (configuration not stated) | 22.5%
40 | CCOC(=O)C12CCCC1=CC(=O)CC2 (configuration not stated) | 94.8%
41 | CCCC(=O)Oc1ccc(/C(=C(/CC)Cc2ccccc2)c2ccc(OCCN3CCCC3)cc2)cc1 | 70%
42 | CC/C=C\C[C@H](O)C/C=C1/C(=O)C=C[C@@H]1C/C=C\CCCC(N)=O | 19.6%
43 | O=C1c2c[n+](Cc3ccccc3)ccc2-c2nc3ccccc3c3ccnc1c23 | -7.15% (active)
44 | Cc1nn(-c2nc3ccccc3[nH]2)c2c1C(c1ccc3c(c1)OCO3)CC(=O)N2 (configuration not stated) | 21.6%
45 | O=c1ccc2cc3ccccc3cc2[nH]1 | 105%
46 | COc1cc(-c2cnc3nonc3n2)c(OC)c2c1OCO2 | 76.2%
47 | COc1cnc2c(c1)C(=O)c1c-2n(CCCBr)c(=O)c2cc([N+](=O)[O-])ccc12 | 4.1% (active)
48 | COc1cc(C2CC(=O)c3c(C)nn(-c4nc5ccccc5[nH]4)c3C2)cc(OC)c1OC (configuration not stated) | 72.2%
49 | CC/C=C\C[C@H](F)C/C=C1/C(=O)C=C[C@@H]1C/C=C\CCCC(=O)OC | 12.9%
50 | Cc1ccn2c(-c3csc(Nc4cccc(O)c4)n3)c(C)nc2c1 | 26.6%
51 | O=C(/C=C/c1cc2ccccc2[nH]c1=O)/C=C/c1cc2ccccc2[nH]c1=O | 9.61% (active)
52 | CC/C(Cc1ccccc1)=C(\c1ccc(OCCN2CCCC2)cc1)c1ccc(OC(C)=O)cc1 | 79.5%
